High-throughput results (PubChem)
Shown are actives, neighbours in structure and some others; about 3% of the full set was active somewhere.
UbGFP stabilizer = ubiquitin-GFP accumulation via proteasome inhibition | Ubiquitin-GFP reporter cells, proteasome inhibition, GFP fluorescence; response scale: untreated = 0%, 10 µM MG-132 = 100% | Potency, µM (top dose mostly 45.9 µM), for inactives: at the top dose activation (GFP accumulation), hits mostly activators | 67,000 tested, under 10 active | AID 526; active = well fitted activation curve with a large enough effect, not every such curve was filed as active; inconclusive = small, poorly fitted or top-dose-only effect, or another doubt; inactive = no such curve, though single readings can be large or run the other way; note: potency is the fitted concentration of half-maximal effect
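Proteasome block read as GFP accumulation: ubiquitin(G76V)-GFP U2OS cells exposed to compound (2.9 nM–46 uM) for 4 hr at 37 C. Normalization used untreated cells as 0% and 10 uM MG-132 as 100%; concentration-response curves fitted.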
Epigenetic mod = epigenetic GFP locus derepression in mouse cells. Potency, µM (top dose mostly 46.1 µM), inactives show at the top dose GFP derepression (activation). mouse C127i GFP locus derepression, cytometry, 30 h. hit rate 0.09% among 68,000. AID 597; note: % of control where 0% means no effect
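Derepression screen: silenced CMV-GFP reporter in murine C127i cells, 30 h compound incubation at 37 C, washed cells imaged by laser-scanning cytometer to enumerate GFP-expressing objects of 20 to 120 um.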
Hsp90 Hop PPI = changes Hsp90-Hop TPR2A binding signal, up or down. AlphaScreen TPR2A-His6 binding biotin-Hsp90 C-terminal peptide. Potency, µM (highest dose often 57 µM), without a hit: top-dose activity change, negative = inhibition. hit rate 0.44% among 71,000. AID 595; active = well fitted curve in either direction with a large enough effect; inconclusive = small, poorly fitted or top-dose-only effect, or another doubt; note: potency is the fitted concentration of half-maximal effect; % is set by controls: 0 for no effect and ±100 for the full control effect
Tau filament bind = binds recombinant human tau filaments; P10636; recombinant tau filaments, thioflavin S fluorescence, 15 h; filaments grown with octadecylsulfate alongside compound; Potency, µM (titrated, usually from 57.1 µM), without a hit: at the highest dose activity change, negative = inhibition; hit rate 2% among 71,000;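 note: potency is the fitted concentration of half-maximal effect; % is set by controls: 0 for no effect and ±100 for the full control effect; actives lower thioflavin S fluorescence by blocking filaments or displacing dye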
Target sequence (P10636 whole entry, looked up): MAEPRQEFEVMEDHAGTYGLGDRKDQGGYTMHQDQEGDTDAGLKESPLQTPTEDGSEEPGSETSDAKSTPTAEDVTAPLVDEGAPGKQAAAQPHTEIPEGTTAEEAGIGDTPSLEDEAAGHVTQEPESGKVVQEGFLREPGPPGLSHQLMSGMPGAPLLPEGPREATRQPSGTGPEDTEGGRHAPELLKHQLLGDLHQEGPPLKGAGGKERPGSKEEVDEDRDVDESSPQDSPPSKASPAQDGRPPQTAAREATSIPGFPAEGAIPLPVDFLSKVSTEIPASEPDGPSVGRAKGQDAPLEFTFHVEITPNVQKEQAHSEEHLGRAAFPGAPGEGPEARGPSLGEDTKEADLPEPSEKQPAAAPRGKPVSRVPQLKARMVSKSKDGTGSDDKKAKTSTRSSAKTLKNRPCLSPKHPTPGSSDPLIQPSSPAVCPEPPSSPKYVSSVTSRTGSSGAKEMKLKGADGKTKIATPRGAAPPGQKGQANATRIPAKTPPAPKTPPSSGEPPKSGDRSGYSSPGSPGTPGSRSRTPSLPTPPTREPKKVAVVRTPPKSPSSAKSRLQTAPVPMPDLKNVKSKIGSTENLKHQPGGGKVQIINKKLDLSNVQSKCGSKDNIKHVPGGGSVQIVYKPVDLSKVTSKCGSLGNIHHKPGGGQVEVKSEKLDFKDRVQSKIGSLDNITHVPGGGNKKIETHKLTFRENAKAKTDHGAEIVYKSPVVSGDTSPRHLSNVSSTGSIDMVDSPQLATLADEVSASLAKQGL
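Quantitative HTS: thioflavine S signal from ODS-induced tau filaments, excited at 450 nm, emission 510 nm. Conditions: 1 uM tau, 30 uM ODS, 15 h at 37 C, pH 7.4.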
ERK AVP block = blocks ERK signaling stimulated by vasopressin; HEK293-V1b, vasopressin-stimulated pERK AlphaScreen; Potency, µM (series often up to 57.5 µM), for inactives: top-dose activity, negative = inhibition, hits mostly inhibitors; hit rate 0.99% among 72,000; AID 995; note: potency is the fitted concentration of half-maximal effect; % is set by controls: 0 for no effect and ±100 for the full control effect; nearly all actives have a fitted effect of over 55% in size
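Overnight-seeded V1b-HEK293 cells in 1% FBS got compound, then vasopressin (25 nM final, 5 min, 37C), then lysis buffer. AlphaScreen detection of phospho-ERK; activity normalized to basal and full-stimulation controls.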
HBB splice mod = modulators of hemoglobin beta chain splicing | HBB splicing reporter cell assay, activation; EGFP reporter with mutant IVS2-654 intron; response scale: normalised to 500 nM splice-correcting PNA | AID 925 | hit rate 0.06% among 65,000 | Potency, µM (doses to about 46.1 µM), for the others: at the top dose activation, hits mostly activators; note: potency is the fitted concentration of half-maximal effect; 0% is about no effect
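Compounds were applied for 2 days to HeLa EGFP-654 cells, 500/well in Optimem with 2% FCS. The reporter's EGFP is disrupted by mis-splicing of beta-globin intron IVS2-654. Readout: summed well GFP fluorescence from 488 nm laser scanning; reference was 500 nM antisense […] 654 PNA.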
* hit, by the source's call; [ ] = remark or other dose. Unless noted, calls come from the whole dose curve; as a rule, active = well fitted curve in the direction sought with a large enough effect; inconclusive = small, poorly fitted or top-dose-only effect, or another doubt; inactive = no such curve, though single readings can be large; an effect the other way counts as inactive or inconclusive.

Results for CC(C)(C)NC[C@@H](O)COc1ccccc1C1CCCC1 ?
UbGFP stabilizer: 1%[20.5 µM]; Epigenetic mod: 6%[20.6 µM]; Hsp90 Hop PPI: -3%[26 µM]; Tau filament bind: 13µM*; ERK AVP block: 10%[25.7 µM]; HBB splice mod: -1%[20.6 µM]

Results for COc1cccc(-c2ccc3ncnc(NCc4cccs4)c3c2)c1 ?
UbGFP stabilizer: 1%; Epigenetic mod: 3%[9.22 µM]; Hsp90 Hop PPI: -1%; Tau filament bind: 197%; ERK AVP block: 16µM*; HBB splice mod: -2%

What do the screens show for `Cn1c(C[C@@H](O)c2nc3ccccc3n2C)nc2ccccc21`?
UbGFP stabilizer: 0%[9.17 µM]; Epigenetic mod: 6%[9.22 µM]; Hsp90 Hop PPI: -2%[11 µM]; Tau filament bind: -11%[11.4 µM]; ERK AVP block: -26%[11.5 µM]; HBB splice mod: 1%[9.22 µM]

How did Cc1cnc(CNc2ncnc3ccc(-c4ccccc4Cl)cc23)cn1 do in these assays?
UbGFP stabilizer: -1%; Epigenetic mod: -3%[9.22 µM]; Hsp90 Hop PPI: -3%; Tau filament bind: 26%; ERK AVP block: 20µM*; HBB splice mod: 1%

What do the screens show for `CCOC(=O)Nc1ccc2c(c1)Nc1ccccc1S2`?
UbGFP stabilizer: -2%; Epigenetic mod: -1%; Hsp90 Hop PPI: inconclusive; Tau filament bind: inconclusive; ERK AVP block: 12%; HBB splice mod: 0%[57.5 µM]

How did CC1(C)Oc2cc3c(cc2O1)OC(C)(C)O3 do in these assays?
ERK AVP block: 21%[11.5 µM]; HBB splice mod: 3%[9.22 µM]

What do the screens show for `CC1=C(C(=O)Nc2cc(-c3cccc(F)c3)[nH]n2)C2(CCCCC2)OC1=O`?
UbGFP stabilizer: 0%; Epigenetic mod: -3%; Hsp90 Hop PPI: -6%; Tau filament bind: 13µM*; ERK AVP block: -21%; HBB splice mod: -1%

How did CCNC(=O)[C@@H]1O[C@@H](n2cnc3c(NCc4ccccc4)ncnc32)[C@@H](O)[C@H]1O do in these assays?
UbGFP stabilizer: 4%; Epigenetic mod: -1%; Hsp90 Hop PPI: -8%; Tau filament bind: 10%; HBB splice mod: 1%

Results for CN(C)S(=O)(=O)c1ccc2c(c1)/C(=C/c1cc3c([nH]1)CCCC3)C(=O)N2 ?
UbGFP stabilizer: 1%; Epigenetic mod: 16µM*; Hsp90 Hop PPI: -9%; Tau filament bind: -12%; ERK AVP block: inconclusive; HBB splice mod: 4µM*

What do the screens show for `O=C(Nc1ccc(N2CCN(C(=O)c3ccc(Cl)cc3)CC2)cc1)c1ccc(Br)o1`?
UbGFP stabilizer: 3%; Epigenetic mod: inconclusive; Hsp90 Hop PPI: -23%; Tau filament bind: 25µM*; ERK AVP block: inconclusive; HBB splice mod: 2%

Results for CCOC(=O)c1nnc2cc(-c3ccccc3)nn2c1C ?
UbGFP stabilizer: -3%; Epigenetic mod: 0%; Hsp90 Hop PPI: 2%; Tau filament bind: 16µM*; ERK AVP block: 4%; HBB splice mod: -1%[9.22 µM]

How did Nc1ncnc2c1ncn2[C@@H]1O[C@@H](C(=O)NC2CC2)[C@H](O)[C@@H]1O do in these assays?
UbGFP stabilizer: 6%; Epigenetic mod: -1%; Hsp90 Hop PPI: 1%; Tau filament bind: 13%; ERK AVP block: inconclusive; HBB splice mod: 1%

How did CC1=NNC(=S)NCCCN2CCN(CCCNC(=S)NN=C(C)C=NNC(=S)NCCCN3CCN(CCCNC(=S)NN=C1)CC3)CC2 do in these assays?
UbGFP stabilizer: -3%[9.17 µM]; Epigenetic mod: -2%[9.22 µM]; Hsp90 Hop PPI: 4µM*; Tau filament bind: inconclusive; ERK AVP block: 9%[11.5 µM]; HBB splice mod: 2%[9.22 µM]

Results for Cn1c(=O)[nH]c(=O)c2c1nc(Br)n2CCCSc1nc2ccccc2o1 ?
Epigenetic mod: -2%; Hsp90 Hop PPI: 1%; Tau filament bind: -1%; ERK AVP block: 32µM*; HBB splice mod: -1%[0.369 µM]

What do the screens show for `CC1(NC[C@@H](O)COc2cccc3[nH]ccc23)CCC(C(C)(C)NC(=O)CBr)CC1` (stereo partly specified)?
UbGFP stabilizer: -5%; Epigenetic mod: 2%; Hsp90 Hop PPI: -16%; Tau filament bind: -7%; HBB splice mod: 0%

Results for O=C(CCCOc1ccccc1)N1CCN(c2ccccn2)CC1 ?
UbGFP stabilizer: 2%; Epigenetic mod: 6%; Hsp90 Hop PPI: 3%; Tau filament bind: -11%; ERK AVP block: 25µM*; HBB splice mod: 5%

Results for CC12CC[C@@H]3c4ccc(OP(=O)(O)O)cc4CCC3C1CCC2=O (stereo partly specified) ?
UbGFP stabilizer: 3%[9.17 µM]; Epigenetic mod: 3%[9.22 µM]; Hsp90 Hop PPI: -2%[11 µM]; Tau filament bind: 9%[11.4 µM]; ERK AVP block: -7%[11.5 µM]; HBB splice mod: 0%[9.22 µM]

How did Cc1ccc(-c2cc(C(F)(F)F)n3ncc(C(=O)N4CCN(C)CC4)c3n2)cc1 do in these assays?
UbGFP stabilizer: 27%[9.17 µM]; Epigenetic mod: 2%; Hsp90 Hop PPI: -3%[11 µM]; Tau filament bind: 4µM*; ERK AVP block: -10%; HBB splice mod: -1%[0.0738 µM]

What do the screens show for `O=CN1CCN(C[C@H](O)CN2CCCCC2)CC1`?
UbGFP stabilizer: -3%[9.17 µM]; Epigenetic mod: 14%[9.22 µM]; Hsp90 Hop PPI: 1%[11 µM]; Tau filament bind: 4%[11.4 µM]; ERK AVP block: 4%[11.5 µM]; HBB splice mod: 0%[9.22 µM]

How did O=C(CSc1nnc(C2COc3ccccc3O2)o1)Nc1nccs1 (stereo unspecified) do in these assays?
UbGFP stabilizer: 1%; Epigenetic mod: 0%; Hsp90 Hop PPI: 13µM*; Tau filament bind: -2%; ERK AVP block: -3%; HBB splice mod: -1%

How did O=C(O)c1ccncc1.O=C(O)c1ccncc1.[NH2-].[NH2-].[Pt] do in these assays?
UbGFP stabilizer: -6%[9.17 µM]; Epigenetic mod: -3%[9.22 µM]; Hsp90 Hop PPI: -3%[11 µM]; Tau filament bind: -2%[11.4 µM]; ERK AVP block: -14%[11.5 µM]; HBB splice mod: 2%[9.22 µM]

What do the screens show for `O=NN(Cc1ccc(Cl)cc1)[C@@H](C(=O)O)c1ccccc1`?
UbGFP stabilizer: 3%[9.17 µM]; Epigenetic mod: 0%[9.22 µM]; Hsp90 Hop PPI: -5%[11 µM]; Tau filament bind: 3%[11.4 µM]; ERK AVP block: 1%[11.5 µM]; HBB splice mod: 2%[9.22 µM]

How did O=[N+]([O-])c1cc(C(F)(F)F)ccc1Cl do in these assays?
Hsp90 Hop PPI: 4%; Tau filament bind: 1%; ERK AVP block: 11%; HBB splice mod: 2%

What do the screens show for `Cn1cc(C(=O)c2ccc(Cl)cc2)cc1-c1nc2ccccc2n1C`?
Epigenetic mod: -2%; Hsp90 Hop PPI: -10%; Tau filament bind: -17%; ERK AVP block: 32µM*; HBB splice mod: 1%[0.369 µM]

Results for CCOC(=O)c1c(OCC)[nH]c2c1cc(O)c1ccccc12 ?
UbGFP stabilizer: 8%; Epigenetic mod: -2%; Hsp90 Hop PPI: -20%; Tau filament bind: -22%; ERK AVP block: 25µM*; HBB splice mod: 0%[9.22 µM]

Results for COc1cccc2cc3c(=O)n(-c4ccccc4)nc-3oc12 ?
UbGFP stabilizer: 7%; Hsp90 Hop PPI: -3%[2.3 µM]; Tau filament bind: 16µM*; ERK AVP block: inconclusive; HBB splice mod: -1%
